Calpain2 inh: inhibitors of pig calpain II, primary screen, biochemical, fluorogenic peptide substrate, 1536-well. purified calpain II, 30 min. inhibition, % at 16 µM. 0.37% of 220,000 active. AID 1236, 2008;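 active means inhibition above about 50%, limit read from the data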
FAS-TE inh: FAS thioesterase domain inhibitors, primary screen, biochemical, fluorescence intensity, uHTS; Fatty acid synthase (Homo sapiens), P49327; AID 602261, 2012; recombinant FAS-TE, OMFH fluorogenic substrate, fluorescence endpoint; 0.67% of 360,000 active; inhibition, % at 15 µM;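 active means compounds whose normalised, plate-corrected inhibition of enzyme fluorescence in the single-dose primary screen is 50% or more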;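 further: 0% = DMSO with enzyme and 100% = substrate without enzyme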
MIN6 prolif: inducers of MIN6 beta-cell proliferation, primary screen, ATP luminescence, uHTS; AID 2380, 2010; 0.29% of 330,000 active; MIN6 cells proliferation, ATPlite luminescence, 48 h; cells starved in 0.2% serum; 100% = growth in 10% serum; proliferation, % at 10 µM;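 active means compounds whose signal lies at least 3.5 SD above the mean of all wells on their plate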;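 further: 0% = DMSO-treated cells in low-serum medium and 100% = 10% serum control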
aDG glyco act: activators of alpha-DG glycosylation, primary screen, uHTS, Pro5-aDG cells, AlphaScreen | 0.22% of 360,000 active | activation, % at 10 µM | alpha-DG glycosylation AlphaScreen (IIH6); 0% Pro5, 100% B10-LARGE cell signal;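 active means activation of at least 8% versus controls, or a plate z-score of at least 8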;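 further: Pro5 are CHO cells carrying HIG-tagged alpha-DG that lacks glycosylation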
H9c2 TAG inh: inhibitors of triacylglycerol accumulation, primary screen, cell-based, uHTS, fluorescence, H9c2. 0.66% of 230,000 active. inhibition, % at 12.5 µM. H9c2 cells, Nile Red lipid (TAG) fluorescence; cells loaded with 200 µM oleic acid;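 active means pattern-corrected inhibition of lipid staining of at least 50% with the nuclear-stain viability signal not falling by more than 50%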;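 further: 0% = DMSO wells and 100% = triacsin C control wells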
Cardio protect: cardioprotection against H2O2-induced cell death, primary screen, uHTS, H9c2 cells, ATPLite luminescence. 0.63% of 360,000 active. H9c2 cardiomyocytes, H2O2 injury protection, 2 h. protection from H2O2 cell death, % at 20 µM. AID 588492, 2011;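 active means compounds giving at least 50% protection of heart cells from peroxide-induced death in the single-dose screen, raw or plate-pattern-corrected value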;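 further: 0% = DMSO wells with peroxide and 100% = DMSO wells without peroxide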
* = called active by the depositor; / = not tested or not shown. Rows were chosen to be rich in hits. Some 2.3% of all compounds tested hit in one or more screens of this group.

SMILES | Calpain2 inh | FAS-TE inh | MIN6 prolif | aDG glyco act | H9c2 TAG inh | Cardio protect
Cn1c(N)c(C(=O)COC(=O)C2CCCCC2)c(=O)n(C)c1=O | 89.3* | -2.6 | 0.3 | 0.1 | / | 5.8
CCc1c2ccccc2nn1-c1ccccc1C(=O)C(C)=O | / | 1.4 | 3.5 | 0.1 | -20.9 | 6.5
CCOc1cc(C(=S)N2CCN(C)CC2)ccc1OCC(=O)N1CCCC1 | / | -8.1 | -1.4 | 0.9 | 1.1 | 3.8
Cc1cccc(C2=NN(c3ccc(Br)cc3)[C@@H](C(=O)N3CCOC3=O)[C@@H]2c2ccc(F)cc2)c1 | -279.7 | 74.0* | -6.6 | 0.5 | -21.0 | 12.8
CC(=O)Nc1ccc(S(=O)(=O)N2CC3(C)CC2CC(C)(C)C3)cc1 (centres undefined) | 8.7 | -0.5 | 0.9 | -0.3 | -2.4 | -4.6
CCOc1ncccc1C(=O)N(CCC(C)C)c1c(N)n(Cc2ccccc2)c(=O)[nH]c1=O | / | -5.9 | -3.1 | 0.0 | 4.0 | 2.3
O=C1CC2C(=O)NCCN2C(=NC(=O)c2ccc(Cl)cc2)N1 (centres undefined) | 92.0* | -5.1 | -3.4 | -0.5 | -3.6 | 2.7
COc1cc2cc(CN(Cc3nnnn3Cc3ccco3)C3CCCCC3)c(=O)[nH]c2cc1OC | -36.1 | -6.8 | 0.2 | -0.1 | -4.6 | 42.9
COC(=O)c1cc(C(=O)OCC(=O)N2c3ccccc3NC(=O)C2(C)C)cc([N+](=O)[O-])c1 | 31.8 | 34.6 | 4.5 | 1.1 | / | 57.5*
CN1CCN(c2cc(-c3cc(O)c4ncccc4c3)ccn2)CC1 | / | -3.8 | -7.2 | -0.3 | 76.6* | 44.1
O=C(CCn1nc(-c2ccc(Cl)cc2)ccc1=O)N1CCN(c2ccccc2)CC1 | / | 51.3* | -4.6 | 0.3 | / | 6.6
Oc1c(Br)cc(Br)cc1/C=N/c1nccs1 | / | 0.8 | -7.7 | -0.1 | 11.5 | 56.7*
O=C(CSc1n[nH]c(-c2ccccc2)n1)c1ccc(O)c(O)c1 | 9.3 | -10.0 | -1.6 | 0.0 | / | 79.5*
CC(C)N=C(NS(=O)(=O)c1ccccc1)C(Cl)(Cl)Cl | 5.2 | -6.7 | -6.9 | -0.2 | 51.6* | -3.9
CC[C@@]12C(=O)N(c3cccc(C)c3)C(=O)N1[C@H](c1ccc(Br)cc1)[C@@H]1C(=O)N(C(C)(C)C)C(=O)[C@@H]12 | / | 24.3 | -3.2 | 0.8 | 8.8 | 6.4
CC(=O)OCc1nc2ccccc2s1 | -20.4 | -6.1 | -1.1 | 0.3 | / | -2.4
CCOC(=O)CSc1nnc(-c2cc(OC)c(OC)c(OC)c2)o1 | -0.1 | -0.6 | -0.6 | 0.1 | 4.6 | 0.2
O=C1NC(=O)c2c(Br)c(Br)c(Br)c(Br)c21 | / | -9.1 | / | -0.2 | 2.0 | 59.4*
C[C@H]1CN([C@@H](C)CO)C(=O)CCCn2nncc2CO[C@@H]1CN(C)Cc1ccc(Cl)c(Cl)c1 | / | -4.7 | / | 0.2 | 7.8 | 0.6
CCOC(=O)c1c(C)[nH]c(O)c1C=Nc1ccc(Cl)cc1 | -43.3 | 3.2 | -2.8 | -0.4 | 8.2 | 52.5*
CC(=O)Nc1cccc(NC(=O)c2cc(-c3cccnc3)nc3ccc(Br)cc23)c1 | -39.6 | 18.8 | -3.7 | 2.5 | / | 80.4*
CC[C@]12c3[nH]c4ccc(OC)cc4c3CCN1C(=O)C(CC(=O)NCCCOC)C[C@@H]2C(=O)N1CCN(C(=O)C2CC2)CC1 (some centres undefined) | / | -11.2 | / | 0.1 | -12.2 | 4.1
O=C(NCCc1ccccn1)c1ccc(OC(F)F)cc1 | 88.9* | -7.4 | -1.0 | 0.0 | -10.9 | -17.2
COc1ccc(CNC(=O)[C@H](Cc2ccccc2)NC(=O)CC[C@H]2O[C@@H](n3ccc(=O)[nH]c3=O)[C@H](O)[C@@H]2O)cc1 | / | -7.2 | / | -0.2 | / | 7.5
O=C(CSc1nnc(-c2cccnc2)o1)c1cc2ccccc2oc1=O | -28.7 | -1.4 | 1.1 | -0.1 | -9.9 | 51.1*
SMILES | Calpain2 inh | FAS-TE inh | MIN6 prolif | aDG glyco act | H9c2 TAG inh | Cardio protect
COc1cc2nc(Nc3ccc(F)cc3)nc(N)c2cc1OC | / | -0.8 | -5.1 | -0.2 | / | 54.9*
COc1cccc(-c2cnc3c(NC=O)cc(-c4ccoc4)cn23)c1 | / | 18.5 | / | 0.0 | 4.5 | 5.4
CC1CCN(Cc2cnc(Cl)s2)CC1 | 51.0* | -9.2 | -3.1 | 0.0 | -6.6 | 6.1
CCCCn1nc(NC(=O)c2cccs2)c2cc3cc(OC)ccc3nc21 | / | 18.9 | -4.1 | 0.8 | 5.1 | 62.5*
c1ccc(-n2ncc3c(NCc4cccs4)ncnc32)cc1 | 64.1* | 4.2 | 1.6 | 0.7 | / | -7.4
O=C(COC(=O)CCc1nc2ccccc2c(=O)[nH]1)NC(=O)NC1CCCC1 | 2.2 | 3.8 | -0.8 | -0.1 | / | 33.7
CC(NC(=O)CCCCCN1C(=O)c2ccccc2C1=O)c1ccc2c(c1)CCCC2 (centres undefined) | 57.2* | 5.3 | 0.7 | 0.0 | / | 8.8
NC(=O)N/N=C/c1ccc([N+](=O)[O-])o1 | / | 0.7 | -5.1 | 1.4 | -2.2 | 7.4
CCN(CC)C(=O)C1=C(C)N(Cc2ccc(OC)cc2)C(=O)C(CC(=O)NC2CC2)C1 (centres undefined) | / | -6.0 | / | -0.3 | -12.2 | -0.2
Cc1nc2c(c(=O)n1CCC1=CCCCC1)c1nc3ccccc3nc1n2/N=C/c1ccccc1 | -104.0 | 4.3 | -6.4 | -0.2 | 28.9 | 109.2*
CC(=O)Nc1ccc(S(=O)(=O)NCc2ccc(C(=O)NCCN(C)Cc3ccccc3)cc2)cc1 | / | -7.8 | / | -0.1 | -30.8 | 10.4
COc1cc(OC)c2c(-c3ccccc3)cc(=O)oc2c1C(CCN1CCCC(C)C1)c1ccc(N(C)C)cc1 (centres undefined) | -25.1 | 4.7 | -9.0 | 0.3 | 94.2* | -22.0
C/C(=N\NC(=O)c1nnn(-c2nonc2N)c1CN(C)c1ccccc1)c1ccccc1O | / | 31.3 | -7.8 | 0.2 | / | 56.7*
O=C(NNC(=O)c1cc(OCC(F)(F)F)ccc1OCC(F)(F)F)c1cccc(C(F)(F)F)c1 | 91.6* | 19.8 | -1.7 | 0.4 | 11.3 | 2.1
Cc1ccc(S(=O)(=O)C[C@@H]2OC3CCCCC3N2S(=O)(=O)c2ccc(C)cc2)cc1 (some centres undefined) | / | / | / | 0.0 | / | /
CC(=O)Oc1ccc2c(=O)c(Oc3ccccc3)c(C)oc2c1OC(C)=O | -2.7 | -3.9 | -2.6 | 0.7 | / | 64.6*
O=c1c2ccccc2[nH]c(=S)n1C1CCCCC1 | 13.8 | -0.4 | -1.2 | -0.2 | 3.8 | -5.8
Oc1cccc2cc(Nc3ccccc3)cnc12 | / | -4.3 | / | 1.0 | 68.9* | 16.9
OC(c1ccc(F)c(F)c1)c1nc(-c2ccc3c(c2)OCO3)cs1 (centres undefined) | / | 17.7 | / | 0.0 | -7.6 | -0.6
O=C(NCCc1ccc(C(F)(F)F)cc1)C1CC(=O)N(Cc2ccccc2)C1 (centres undefined) | / | 0.4 | 3.3 | 0.1 | -3.9 | 6.3
COc1ccc(N2CCN(C(=O)CSc3ccc(C)cc3)CC2)cc1 | -19.5 | -6.8 | -1.4 | 0.8 | 9.6 | -2.8
